Experimental findings from PubChem BioAssay are described below.

The nature of test [1]: resazurin metabolic signal in HepG2 cells – cell-based, resazurin fluorescence, 24 h, PK04 Diversity Set, profiling panel (AID 1172). Note: test concentration not given here. Conditions: HepG2 viability, higher = more signal. Background: Resazurin is reduced to fluorescent resorufin, in cell work by metabolically active cells.
Test [2] in a line: budding yeast growth changes without added modifier – OD600, strain BY4716, 24 h, basal condition, primary screen (AID 1173). Conditions: S. cerevisiae BY4716 growth, OD600, 24 h; higher = more signal, called active from +8 up or from −8 down.
A short description of test [3]: viability profiling in MM1S myeloma cells – cell-based, resazurin fluorescence, basal, 24 h, PK04 Diversity Set, profiling panel (AID 1174).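 Note: MM1S multiple myeloma cell line; test concentration not given here.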 Conditions: higher = more signal, called active from +8 up or from −8 down.
For test [4], the target named is Dihydroorotate dehydrogenase (quinone), mitochondrial (Plasmodium falciparum (isolate 3D7)) (UniProt Q08210). In words: inhibition of P. falciparum DHODH – biochemical, C-terminal His tag, absorbance 600 nm, primary screen (AID 1175).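 Note: recombinant parasite enzyme with a five histidine tag at its C terminus; test concentration not given here.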 Conditions: PfDHODH enzyme, DCIP absorbance 600 nm; higher = more signal, called active from +8 up or from −8 down.
Test [5] is described as follows: inhibition of PAO1 biofilm formation – strain PAO1, LB-PBS medium, absorbance 600 nm, primary screen (AID 1176). Note: test concentration not given here. Conditions: P. aeruginosa PAO1 growth/biofilm, A600, 12 h; higher = more signal.
Test [6] can be described thus: growth modulation of vineyard yeast isolate – strain RM11-1a, OD600, basal, 24 h, primary screen (AID 1177).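 Note: cultures grown under basal conditions with no added stressor; test concentration not given here.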 Conditions: S. cerevisiae RM11-1a growth, OD600, 24 h; higher = more signal, called active from +8 up or from −8 down.
Test [7] in a line: growth of efflux-deficient E. coli DRC39 – strain DRC39, OD650, 24 h, E. coli filamentation inducers, primary screen (AID 1178).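 Note: growth measured as culture turbidity by optical density at 650 nm; test concentration not given here.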 Conditions: E. coli DRC39 acrAB, higher = more signal, called active from +8 up or from −8 down.
The nature of test [8]: growth of efflux-deficient E. coli DRC39 – strain DRC39, OD650, 48 h, E. coli filamentation inducers, primary screen (AID 1179).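 Note: screen aims at cell division blockers that make cells filament.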 Conditions: E. coli DRC39 delta-acrAB growth, higher = more signal, called active from +8 up or from −8 down.
Test [9] is described as follows: viability profiling in RPMI8226 myeloma cells – cell-based, resazurin fluorescence, basal, 24 h, PK04 Diversity Set, profiling panel (AID 1180).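 Note: RPMI8826 multiple myeloma cell line at 5000 cells per well; test concentration not given here.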 Conditions: higher = more signal.
Test [10] addresses E3 ubiquitin-protein ligase XIAP (Homo sapiens) (UniProt P98170). In words: small molecules binding XIAP protein – biophysical, small-molecule microarray, fluorescence 635 nm, primary screen (AID 1181).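 Note: score merges 667 nm emission and signal to noise over triplicate slides.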 Conditions: higher = more signal.

Active and inactive are the calls of the source. Unless noted, the rule behind the calls is not given here.

Sequence of Dihydroorotate dehydrogenase (quinone), mitochondrial (Plasmodium falciparum (isolate 3D7)) (Q08210 whole entry, looked up): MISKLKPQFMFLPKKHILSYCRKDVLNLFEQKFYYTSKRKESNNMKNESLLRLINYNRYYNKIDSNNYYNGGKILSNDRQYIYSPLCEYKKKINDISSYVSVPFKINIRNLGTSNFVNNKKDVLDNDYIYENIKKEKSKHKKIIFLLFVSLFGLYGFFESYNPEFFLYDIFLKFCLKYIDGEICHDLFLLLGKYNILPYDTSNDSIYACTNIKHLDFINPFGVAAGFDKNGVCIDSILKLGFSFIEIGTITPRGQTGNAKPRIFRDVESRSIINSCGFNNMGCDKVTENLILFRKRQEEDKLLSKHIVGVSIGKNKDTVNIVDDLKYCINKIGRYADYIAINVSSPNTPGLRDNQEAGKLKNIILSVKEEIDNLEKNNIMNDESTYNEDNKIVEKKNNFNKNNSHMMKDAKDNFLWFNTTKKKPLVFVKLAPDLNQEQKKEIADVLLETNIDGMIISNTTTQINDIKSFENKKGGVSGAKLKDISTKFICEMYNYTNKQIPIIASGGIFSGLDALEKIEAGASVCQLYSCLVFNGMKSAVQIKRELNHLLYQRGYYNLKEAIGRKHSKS
Sequence of E3 ubiquitin-protein ligase XIAP (Homo sapiens) (P98170 whole entry, looked up): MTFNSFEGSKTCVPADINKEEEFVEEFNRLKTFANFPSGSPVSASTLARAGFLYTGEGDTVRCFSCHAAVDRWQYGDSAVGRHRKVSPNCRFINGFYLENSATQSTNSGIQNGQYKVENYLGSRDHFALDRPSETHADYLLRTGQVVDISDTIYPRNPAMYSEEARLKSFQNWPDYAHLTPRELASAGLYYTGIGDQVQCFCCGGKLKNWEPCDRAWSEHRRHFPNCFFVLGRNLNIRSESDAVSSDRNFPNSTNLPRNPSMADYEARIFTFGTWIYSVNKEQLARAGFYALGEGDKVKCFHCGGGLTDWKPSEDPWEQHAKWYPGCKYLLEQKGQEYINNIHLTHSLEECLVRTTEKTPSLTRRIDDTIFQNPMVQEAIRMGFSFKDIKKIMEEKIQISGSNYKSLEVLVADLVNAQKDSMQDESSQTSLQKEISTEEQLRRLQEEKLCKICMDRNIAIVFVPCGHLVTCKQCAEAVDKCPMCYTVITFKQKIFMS

For the molecule `CC(C)C[C@@H]1NC(=O)[C@@H]2C[C@H](C(=O)NCCCCCN)[C@H](c3cccc(OCCO)c3)N2C1=O`, the z-score in [1] is -0.573; in test [2], -1.22 (inactive); in test [3], 0.522 (inactive); in test [5], 0.792 (inactive); in test [6] it was -2.75 (inactive); in test [7] it was 1.06 (inactive). The z-score in test [8] is 1.75 (inactive); in test [9], 0.465. Besides, the results for the composite z-score in test [4] and in test [10] were -1.78 (inactive) and 0.0337, respectively.
With `COC(=O)[C@@]1(Cc2ccc(F)cc2)[C@H]2c3cc(C(=O)N(C)C)n(Cc4ccc(S(C)(=O)=O)cc4)c3C[C@H]2CN1C(=O)c1ccccc1`, the z-score in test [1] is -0.304; in test [2], 0.571 (inactive); in test [3] it was -0.0532 (inactive); in test [5] it was 0.122 (inactive); in test [6], 0.325 (inactive); in test [7], -0.104 (inactive). In addition, the z-score is 0.118 (inactive) in [8] and -1.04 in test [9]. Further, the figures for the composite z-score in [4] and in test [10] were 0.382 (inactive) and -0.102, respectively.
Take `CCCCC=C[C@@H](NC(=O)Oc1cccc(C(F)(F)F)c1)c1ccccc1`: the z-score in test [1] was -1.68; in test [2], 1.74 (inactive); in [3], -2.06 (inactive); in test [5] it was 2.62 (inactive); in test [6], 1.37 (inactive); in test [7], -0.844 (inactive). The z-score in test [8] was -0.665 (inactive); in test [9], -2.1. Further, the values for the composite z-score in test [4] and in test [10] were -3.25 (inactive) and 0.0748, respectively.
Take `CC1CC/C=C\[C@H]2OC34C=CCN(C(C)(C)C)C(=O)[C@H]3N(CCCCCCO)C(=O)[C@@H]4C2C(=O)O1` (stereo not given in full): the z-score in [1] is -0.0231; in [2], -0.51 (inactive); in [3] it was -1.72 (inactive); in test [5], -0.401 (inactive); in [6] it was 0.0296 (inactive); in [7], 0.504 (inactive). The results for the z-score in [8] and in [9] were 0.749 (inactive) and -1.14, respectively. Moreover, the composite z-score in [4] was -1.07 (inactive); in [10], 0.191.
For the molecule `COC(=O)[C@@]1(Cc2ccc(F)cc2)[C@H]2c3cc(C(=O)N4CCCC4)n(Cc4ccc(C)o4)c3C[C@H]2CN1C(=O)c1ccccc1`, the z-score in test [1] was -0.814; in test [2], 0.707 (inactive); in test [3], -6.17 (inactive); in [5], -0.595 (inactive); in test [6], 0.544 (inactive); in [7] it was -0.201 (inactive). Moreover, the z-score is 0.548 (inactive) in test [8] and -5.35 in test [9]. For the same molecule, the composite z-score was -1.04 (inactive) in test [4] and 0.0623 in [10].
As for `CCCN1C(=O)[C@]2(CCS(=O)(=O)c3ccccc3)N=C(c3ccc(OCCCO)cc3)O[C@@H]2c2ccccc21`, the z-score in test [1] is -0.264; in test [2], -0.443 (inactive); in test [3], -0.278 (inactive); in [5] it was 0.0279 (inactive); in [6], 0.492 (inactive); in test [7], 1.82 (inactive). For the same molecule, the z-score in test [8] was 0.544 (inactive); in test [9], -0.967. For the same molecule, the composite z-score in test [4] was 0.507 (inactive); in [10], -0.0773.
For the molecule `Cc1ccc(S[C@]2(C(=O)NC(C)C)CC(=O)N(Cc3ccccc3Cl)[C@@H]2c2ccc(CO)cc2I)cc1`, the z-score in test [1] is 0.36; in test [2], -3.93 (inactive); in test [3], -2.83 (inactive); in test [5], 0.723 (inactive); in [6], -1.89 (inactive); in test [7], 0.0051 (inactive). Besides, the z-score in test [8] was -0.465 (inactive); in test [9], -2.24. Moreover, the composite z-score in test [4] is -0.766 (inactive); in [10], -0.074.
On to `CCOC1=C2C(CN(S(=O)(=O)c3ccc(C)cc3)C2c2ccc(C)cc2)C2C(=O)N(c3ccccc3)C(=O)C2C1` (stereo not given), for which the z-score was -0.635 in test [1]; 0.941 (inactive) in test [2]; -0.193 (inactive) in test [3]; -0.2 (inactive) in test [5]; 0.413 (inactive) in test [6]; -0.392 (inactive) in [7]. Further, the z-score in test [8] was 0.758 (inactive); in test [9], 0.366. For the same molecule, the composite z-score in [4] was -1.12 (inactive); in test [10], -0.0773.
For `COCCCNC(=O)[C@@]1(Cc2ccccc2N=[N+]=[N-])N=C(c2ccc(OCCCO)cc2)O[C@H]1c1ccccc1N=[N+]=[N-]`, the z-score in test [1] is -0.993; in test [2], -0.181 (inactive); in test [3], -2.32 (inactive); in test [5], 0.454 (inactive); in test [6] it was 1.83 (inactive); in test [7], 0.478 (inactive). Besides, the z-score is -0.607 (inactive) in test [8] and -1.99 in test [9]. Further, the composite z-score in test [4] was 1.21 (inactive); in [10], 0.323.
Take `CC(C)N1C(=O)c2ccccc2[C@](C)(C(=O)NCc2ccccc2)[C@@H]1c1ccc(CO)cc1`: the z-score in test [1] is -0.394; in test [2] it was -0.704 (inactive); in test [3], -1.09 (inactive); in [5], 1.06 (inactive); in test [6], -0.271 (inactive); in [7], 0.0861 (inactive). In addition, the values for the z-score in test [8] and in test [9] were -0.681 (inactive) and 0.121, respectively. Besides, the composite z-score is 0.0524 (inactive) in [4] and 0.0623 in test [10].
Regarding `O=C1O[C@H](c2ccccc2)[C@H](c2ccccc2)N2[C@H]1[C@@H](C(=O)N1CCN(c3ncccn3)CC1)[C@]1(C(=O)Nc3ccc(C#CC4=CCCCC4)cc31)[C@H]2c1ccc(O)cc1`, the z-score in [1] is 1.03; in test [2], 0.866 (inactive); in [3], 0.0054 (inactive); in test [5], 0.902 (inactive); in [6] it was 2.46 (inactive); in [7], 0.105 (inactive). Further, the figures for the z-score in test [8] and in [9] were 0.557 (inactive) and -0.441, respectively. In addition, the results for the composite z-score in test [4] and in test [10] were -0.457 (inactive) and -0.0559, respectively.
In the case of `CC(C)(C)OC(=O)CC[C@@]1(C(=O)NCC(O)CO)N=C(c2ccc(OCCCO)cc2)O[C@@H]1c1ccccc1N=[N+]=[N-]` (stereo not given in full), the z-score was 0.486 in test [1]; -0.69 (inactive) in [2]; -1.26 (inactive) in test [3]; -0.127 (inactive) in test [5]; 0.151 (inactive) in [6]; 0.4 (inactive) in [7]. The z-score in [8] was 1.65 (inactive); in test [9], 0.576. In addition, the composite z-score is 0.536 (inactive) in test [4] and 0.201 in test [10].
For the molecule `C=CCC(OC(C)=O)[C@@H]1[C@@H](N(Cc2ccc(-c3cccc(C(F)(F)F)c3)o2)C(=O)Cc2ccc(F)cc2)c2cc(OCCCO)ccc2N1C(=O)Cc1ccc(OC)cc1` (stereo not given in full), the z-score in test [1] was 1.2; in test [2] it was -0.546 (inactive); in test [3], 1.51 (inactive); in test [5], 0.0186 (inactive); in test [6], -0.905 (inactive); in test [7] it was 0.559 (inactive). Besides, the z-score in [8] is 0.671 (inactive); in test [9] it was 1.06. Also, the composite z-score in [4] was -1.26 (inactive); in test [10], 0.0181.
